Growth inhibition data for 40 compounds are collected here from PubChem BioAssay (NCI).

About 79,000 compounds went through this panel and 15% of them were active in at least one assay; those are over-represented in the sample as a whole. Unmarked numbers belong to inactive results. Calls of active or inactive are those of the source. Rule as the data show it: active = growth inhibition above about 70%; inactive = the rest.

A short description of one test: NCI Yeast Anticancer Drug Screen. Data for the bub3 strain (AID 167). To be noted: S. cerevisiae bub3 mutant strain, at 5.0 µM (retest, dose inferred, filed as 0.5), hits give high values. Put shortly: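 Whole-cell yeast assay. The mutant strain was incubated with compounds, and growth inhibition was determined by comparison with vehicle-treated cells.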
Consider `O=[N+]([O-])c1cccc(SC(Cl)(Cl)Cl)c1`, for which the growth inhibition was -1%.
For the compound `COc1cc(/C=C(/C)[N+](=O)[O-])ccc1O`, the growth inhibition is 14%.
On the same count and under the same terms, next, `CCC[CH2][Sn]1([CH2]CCC)[O]CC(CN2CCOCC2)[O]1` (stereo not drawn): 22%.
In the case of `O=C1CN2CCCCC2CN1` (stereo not drawn), the growth inhibition is -73%.
Same read-out and setting: next, `CCC[CH2][Sn]([CH2]CCC)([O]C(=O)CCC(C)=O)[O]C(=O)CCC(C)=O`: 89% (active); `C[CH2][Sn]([F])([CH2]C)[CH2]C`: 3%; `CN(C)CCBr`: -10%.
Still for that read-out and setting: as for `O=[N+]([O-])c1ccc2c3c(cccc13)CC2`, the figure is 6%; as for `CC1=CC2CC(C)=C(CC[C@]3(C)CC[C@H]([C@@H](C)C(=O)O)OO3)C(C)(C)C2CC1` (stereo partly drawn), 52%; as for `ClC(CN1CCCCC1)C(Cl)c1ccccc1` (stereo not drawn), 6%.
Same read-out and setting: next, `CCOC(=O)c1ccc(N=Cc2ccc(N(CCCl)CCCl)cc2C)cc1`: -6%; `CN=C(N)N/N=C(\C)c1ccc2sc3ccc(/C(C)=N/NC(N)=NC)cc3c2c1`: 24%.
For `c1cc2n[pH]nc2cn1` (stereo not drawn), the growth inhibition is -1%.
For the compound `O=[N+]([O-])c1ccc(Br)c([N+](=O)[O-])c1`, the growth inhibition is -15%.
As for `O=C(CBr)NC1CCCCC1`, the growth inhibition is 6%.
`CC(C)C12C=C3CCC4C(C)(C(=O)O)CCCC4(C)C3(CC1)OO2` (stereo not drawn): the growth inhibition is -8%.
For `IC(I)=C(I)I`, the growth inhibition was 100% (active).
On to `Clc1ccc2c(c1)C(c1ccccc1Cl)=NCC(SCCN1CCOCC1)=N2`, for which the growth inhibition was 48%.
On the same count and under the same terms, next, `CCOP(=O)(OCC)/C(C#N)=C/c1ccc(Br)cc1`: 11%.
On the same count and under the same terms, next, `Cc1ccc(C(=O)C2C(c3ccccc3)N2C2CCCCC2)cc1` (stereo not drawn): -8%.
As for `CN(C)c1ncnc2c1ncn2C1OC(CO)C2NP(=O)(N(CCCl)CCCl)OC21` (stereo not drawn), the growth inhibition was 0%.
Still for that read-out and setting: next, `Nc1nc(N)c(-c2ccc(Cl)c(Cl)c2)c(CCc2ccc(CNC(=O)c3cccc(S(=O)(=O)F)c3)cc2)n1`: -9%; `C[CH2][Pb]([CH2]C)([CH2]C)[O]C(=O)COc1ccc(Cl)cc1Cl`: -4%; `O=C(OCC(CCl)OC(=O)C(Cl)(Cl)Cl)C(Cl)(Cl)Cl` (stereo not drawn): 1%.

The test is the same for the next values; noted with them: S. cerevisiae bub3 mutant strain, at 50.0 µM (retest, dose inferred, filed as 5.0), hits give high values.
Regarding `O=[N+]([O-])c1cc[n+]([O-])c2ccccc12`, the growth inhibition was 99% (active).
Consider `COc1c[c]([Hg][O]C(C)=O)c(OC)c(NC(=O)CC(C)=O)[c]1[Hg][O]C(C)=O`, for which the growth inhibition is 96% (active).
The same measure, in the same setting: as for `CN(C)c1ccc(C2N(Cc3ccc(N(CCCl)CCCl)cc3)CCCN2Cc2ccc(N(CCCl)CCCl)cc2)cc1`, the figure is 95% (active).
Regarding `CC(=O)c1ccc(-[n+]2c(C)cc(-c3ccccc3)cc2C)cc1`, the growth inhibition is -1%.
Take `[O]=[Sb]([OH])([OH])[c]1ccc(NC2OC(CO)C(O)C(O)C2O)cc1` (stereo not drawn): the growth inhibition was -1%.
Turning to `CCC1CN1P(=O)(Oc1ccccc1)N1CC1CC` (stereo not drawn), the growth inhibition is 52%.
On the same count and under the same terms, as for `CCN(CC)CC(=O)c1cc2ccccc2c2ccccc12`, the figure is 98% (active); as for `O=C1CCCC1Cl` (stereo not drawn), -4%; as for `N#C[S-].[La+3].c1ccc(-c2ccccn2)nc1.c1ccc(-c2ccccn2)nc1.c1ccc(-c2ccccn2)nc1`, 99% (active).
Turning to `O=c1s[se]c2ccccc12`, the growth inhibition is 99% (active).
On the same count and under the same terms, as for `O=C(CCl)Nc1ccc(Cl)cc1`, the figure is 40%; as for `O=C1N[C@H]2[C@H](O)[C@H](O)[C@@H](O)[C@H](O)[C@@H]2c2cc3c(c(O)c21)OCO3`, 60%.
Turning to `O=C(Nc1n[c]([Hg][Cl])[c]([Hg][Cl])s1)OCc1ccccc1`, the growth inhibition was 99% (active).
Still for that read-out and setting: next, `CC[C@@]1(O)C[C@H](OC2CC(N(C)C)C(O)C(C)O2)c2c(cc3c(c2O)C(=O)c2c(O)ccc(O)c2C3=O)[C@H]1C(=O)OC` (stereo partly drawn): 99% (active); `CCCCCc1cc(O)c(CCCC)c(O)c1`: 83% (active).
The same measure, in the same setting: next, `NC(=O)/C=C/c1ccc([As]=O)cc1` (stereo not drawn): 37%; `O=[N+]([O-])c1cccc(SC(Cl)(Cl)Cl)c1`: 99% (active).
With `COc1cc(/C=C(/C)[N+](=O)[O-])ccc1O`, the growth inhibition was 99% (active).
As for `CCC[CH2][Sn]1([CH2]CCC)[O]CC(CN2CCOCC2)[O]1` (stereo not drawn), the growth inhibition is 27%.
Regarding `O=C1CN2CCCCC2CN1` (stereo not drawn), the growth inhibition is -71%.
Consider `CCC[CH2][Sn]([CH2]CCC)([O]C(=O)CCC(C)=O)[O]C(=O)CCC(C)=O`, for which the growth inhibition was 99% (active).
Still for that read-out and setting: next, `C[CH2][Sn]([F])([CH2]C)[CH2]C`: 76% (active); `CN(C)CCBr`: 81% (active); `O=[N+]([O-])c1ccc2c3c(cccc13)CC2`: 54%.
